Experimental data reported in article PMC9911399, “Two distinct binding modes provide the RNA-binding protein RbFox with extraordinary sequence specificity”.
Positions count from the first letter of the chain named. Over roughly 16,000 sequences, “ka relative to ugcaugu” has its median near 0.0091; the highest 2% begin near 0.032. Many of the other results were omitted from the sample, so the highest values are more common in it than they were.

B1: GCAAACU (DNA:RNA)
RNA: GGGAGACCGGAAUUCAGAUUGUCCGCAAACUUUAAAUCCCGUCGUAGCCACCA
DNA 1: CAATCTGAATTCCGGTCTCCC
DNA 2: TGGTGGCTACGACGGGATT
B2: GGAACAC (DNA:RNA)
RNA: B1 RNA with C26G, A29C, C30A, U31C
DNA 1: CAATCTGAATTCCGGTCTCCC
DNA 2: TGGTGGCTACGACGGGATT
B3: UAGCAUC (DNA:RNA)
RNA: B1 RNA with G25U, C26A, A27G, A28C, C30U, U31C
DNA 1: CAATCTGAATTCCGGTCTCCC
DNA 2: TGGTGGCTACGACGGGATT
B4: AGCAUAA (DNA:RNA)
RNA: B1 RNA with G25A, C26G, A27C, A29U, C30A, U31A
DNA 1: CAATCTGAATTCCGGTCTCCC
DNA 2: TGGTGGCTACGACGGGATT
B5: UAGCAUG (DNA:RNA)
RNA: B1 RNA with G25U, C26A, A27G, A28C, C30U, U31G
DNA 1: CAATCTGAATTCCGGTCTCCC
DNA 2: TGGTGGCTACGACGGGATT
B6: AGCAUGA (DNA:RNA)
RNA: B1 RNA with G25A, C26G, A27C, A29U, C30G, U31A
DNA 1: CAATCTGAATTCCGGTCTCCC
DNA 2: TGGTGGCTACGACGGGATT
B7: AAGCAUG (DNA:RNA)
RNA: B1 RNA with G25A, C26A, A27G, A28C, C30U, U31G
DNA 1: CAATCTGAATTCCGGTCTCCC
DNA 2: TGGTGGCTACGACGGGATT
B8: AAGCAUA (DNA:RNA)
RNA: B1 RNA with G25A, C26A, A27G, A28C, C30U, U31A
DNA 1: CAATCTGAATTCCGGTCTCCC
DNA 2: TGGTGGCTACGACGGGATT
B9: ACCAGCA (DNA:RNA)
RNA: B1 RNA with G25A, A27C, A29G, U31A
DNA 1: CAATCTGAATTCCGGTCTCCC
DNA 2: TGGTGGCTACGACGGGATT
B10: AGAAUGC (DNA:RNA)
RNA: B1 RNA with G25A, C26G, A29U, C30G, U31C
DNA 1: CAATCTGAATTCCGGTCTCCC
DNA 2: TGGTGGCTACGACGGGATT
B11: UAGCAUA (DNA:RNA)
RNA: B1 RNA with G25U, C26A, A27G, A28C, C30U, U31A
DNA 1: CAATCTGAATTCCGGTCTCCC
DNA 2: TGGTGGCTACGACGGGATT
B12: AGCCUGC (DNA:RNA)
RNA: GGGAGACCGGAAUUCAGAUUGUCCAGCCUGCUUAAAUCCCGUCGUAGCCACCA
DNA 1: CAATCTGAATTCCGGTCTCCC
DNA 2: TGGTGGCTACGACGGGATT
B13: AAGCAUC (DNA:RNA)
RNA: B12 RNA with G26A, C27G, U29A, G30U
DNA 1: CAATCTGAATTCCGGTCTCCC
DNA 2: TGGTGGCTACGACGGGATT
B14: AGCAUGC (DNA:RNA)
RNA: B12 RNA with C28A
DNA 1: CAATCTGAATTCCGGTCTCCC
DNA 2: TGGTGGCTACGACGGGATT
B15: GGUGGAA (DNA:RNA)
RNA: B12 RNA with A25G, C27U, C28G, U29G, G30A, C31A
DNA 1: CAATCTGAATTCCGGTCTCCC
DNA 2: TGGTGGCTACGACGGGATT
B16: UGGCGAC (DNA:RNA)
RNA: B12 RNA with A25U, C27G, U29G, G30A
DNA 1: CAATCTGAATTCCGGTCTCCC
DNA 2: TGGTGGCTACGACGGGATT
B17: CCGGGGC (DNA:RNA)
RNA: B12 RNA with A25C, G26C, C27G, C28G, U29G
DNA 1: CAATCTGAATTCCGGTCTCCC
DNA 2: TGGTGGCTACGACGGGATT
B18: ACUCUUG (DNA:RNA)
RNA: B12 RNA with G26C, C27U, G30U, C31G
DNA 1: CAATCTGAATTCCGGTCTCCC
DNA 2: TGGTGGCTACGACGGGATT
B19: GAGUGCG (DNA:RNA)
RNA: B1 RNA with C26A, A27G, A28U, A29G, U31G
DNA 1: CAATCTGAATTCCGGTCTCCC
DNA 2: TGGTGGCTACGACGGGATT
B20: UGCCUUA (DNA:RNA)
RNA: B12 RNA with A25U, G30U, C31A
DNA 1: CAATCTGAATTCCGGTCTCCC
DNA 2: TGGTGGCTACGACGGGATT

Target: T1, RBFOX1 RRM (Homo sapiens, UniProt Q9NWB1 109-208)
T1 sequence: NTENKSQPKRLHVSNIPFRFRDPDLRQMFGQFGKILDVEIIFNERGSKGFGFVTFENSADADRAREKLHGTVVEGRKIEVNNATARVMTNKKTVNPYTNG
Test: EMSA; HiTS-Eq, 1 nM pool, 10 min; buffer printed only for the single-RNA assays: 10 mM Tris pH 7.5, 150 mM NaCl, 3.4 mM EDTA, 0.001% NP-40, 30 C
Conditions: tags: His6 N-terminal (pET28a); label: 5' 32P
In short: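 Purified RbFox RRM, wild type or mutant, was incubated for 10 min in 50 µL with 1 nM of a 5′-radiolabelled RNA pool carrying 7 randomized nucleotides, whose flanks were annealed to DNA oligonucleotides, over a series of increasing protein concentrations. Unbound RNA was resolved on 8% native PAGE, cut out, reverse-transcribed, barcoded by PCR and sequenced on an Illumina HiSeq 2500. Relative association constants were derived from changes in read counts for each RNA species versus the control reaction and normalised to the cognate motif.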

Row | Binder | binding signal
1 | B1 | 0.00432 KA relative to UGCAUGU
2 | B2 | 0.0079 KA relative to UGCAUGU
3 | B3 | 0.0216 KA relative to UGCAUGU
4 | B4 | 0.00471 KA relative to UGCAUGU
5 | B5 | 0.795 KA relative to UGCAUGU
6 | B6 | 0.35 KA relative to UGCAUGU
7 | B7 | 0.674 KA relative to UGCAUGU
8 | B8 | 0.00459 KA relative to UGCAUGU
9 | B9 | 0.0049 KA relative to UGCAUGU
10 | B10 | 0.022 KA relative to UGCAUGU
11 | B11 | 0.011 KA relative to UGCAUGU
12 | B12 | 0.0203 KA relative to UGCAUGU
13 | B13 | 0.0137 KA relative to UGCAUGU
14 | B14 | 0.888 KA relative to UGCAUGU
15 | B15 | 0.00994 KA relative to UGCAUGU
16 | B16 | 0.00695 KA relative to UGCAUGU
17 | B17 | 0.0147 KA relative to UGCAUGU
18 | B18 | 0.0078 KA relative to UGCAUGU
19 | B19 | 0.0156 KA relative to UGCAUGU
20 | B20 | 0.00671 KA relative to UGCAUGU
